In assay [1] the target is ATP-dependent translocase ABCB1 (Homo sapiens) (UniProt P08183). Briefly: MDR1 (ABCB1) efflux transporter inhibition, cell-based (AID 377; in the data active = fluorescence slope change above about 50%). As to conditions: MDR1-expressing cells, fluorescent substrate accumulation slope; stronger effect = higher value; concentration not given here.
The nature of assay [2]: liver-stage malaria parasite growth inhibition, primary screen, cell-based, HepG2, luciferase luminescence, HepG2 viability (AID 624349; in the data active = parasite load remaining mostly below about 12%, no sharp cut-off; inactive = mostly above about 10%;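 note: 100% = mean of DMSO negative control wells on the same plate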). The note with it: P. berghei liver stage in HepG2, luciferase luminescence, concentration not given here; parasite load remaining: stronger effect = lower value; viability: measured here: HepG2 viability without parasites.
Assay [3] has as its target 6-phosphogluconate dehydrogenase, decarboxylating (Homo sapiens) (UniProt P52209). Briefly: 6PGD enzyme inhibitors, primary screen, biochemical, human, recombinant enzyme, NADPH absorbance (AID 1159550;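 active = at least 20% inhibition of 6-phosphogluconate dehydrogenase activity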). The note with it: recombinant 6PGD, NADPH absorbance 341 nm; at 10 µM; stronger effect = higher value.
Assay [4] is described as follows: sensitizers of A549 cells to miR-34 induction, primary screen, imaging, A549 dox-inducible miR-34, nuclei and caspase counts (AID 1347080;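 active = compounds whose cell count with miR-34 switched on is under 0.7 times the count with it off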). As to conditions: A549 miR-34 inducible, Hoechst nuclei count, 48 h.
Assay [5] has as its target Mitogen-activated protein kinase 7 (Homo sapiens) (UniProt Q13164). Put plainly: ERK5 transactivation activators in reporter cells, primary screen, cell-based, HTS (AID 1508626;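 active = luciferase signal above three times the same-plate solvent-only control wells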;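 note: luciferase driven by Gal4-ERK5 fusion binding five Gal4 sites before minimal TATA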). As to conditions: HeLa Gal4-ERK5 transactivation, 18 h, at 5 µM, stronger effect = higher value.
Assay [6] in a line: hESC survival regulators, cell-based (AID 493140).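 Note: cells exposed to compounds for four days before counting.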 The note with it: human embryonic stem cell survival screen; stronger effect = higher value.
Assay [7] is described as follows: antimalarial activity against Dd2 strain (AID 2302;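 active = growth inhibition above 50% at the single 2 µM test dose, taken to imply half-maximal potency below 2 µM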;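 note: 0% = DMSO untreated growth and 100% = chloroquine plus artemisinin killed control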). As to conditions: P. falciparum Dd2 in RBCs, LDH growth readout, 72 h; at 2 µM; stronger effect = higher value.
A short description of assay [8]: HepG2 cytotoxicity, primary screen, cytotoxicity control for P. falciparum antimalarial project, cell-based, ATP luminescence (AID 2303;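 active = inhibition above 50%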;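 note: 0% = DMSO wells and 100% = digitonin-killed cells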). As to conditions: HepG2 viability, 24-48 h, at 10 µM, stronger effect = higher value.
Assay [9] addresses L-lactate dehydrogenase (Plasmodium falciparum (isolate CDC / Honduras)) (UniProt Q27743). Put plainly: PfLDH activity inhibition – cell lysate, 3D7 strain, counter-screen for P. falciparum growth inhibition project (AID 2304).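 Note: 0% = vehicle and 100% = reference inhibitor.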 As to conditions: P. falciparum 3D7 crude extract, LDH APAD/NBT absorbance; at 2 µM; stronger effect = higher value. In general terms: Counterscreens check selectivity or assay interference.

A short description of assay [10]: inhibition of 3D7 malaria parasite growth – strain 3D7 (AID 2306).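 Note: 0% = DMSO wells and 100% = chloroquine plus artemisinin control wells.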 As to conditions: P. falciparum 3D7 erythrocytic growth, LDH absorbance, 72 h; at 2 µM; stronger effect = higher value.
The target of assay [11] is Calcium-dependent protein kinase 1 (Plasmodium falciparum (isolate 3D7)) (UniProt P62344). Put plainly: PfCDPK1 kinase inhibitors, biochemical, TCAMS library (AID 1159585; cut-off not given, nearly all actives have IC50 up to about 0.98 µM;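 note: inhibitors leave more ATP so luminescence rises with inhibition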). As to conditions: recombinant PfCDPK1, Kinase-Glo ATP depletion luminescence.
The target in assay [12] is Plasmodium falciparum protein kinase 6 (PK6, PF3D7_1337100) (UniProt Q8IDW1). Put plainly: PfPK6 kinase inhibitors, biochemical, TCAMS library (AID 1159586). The note with it: recombinant PfPK6, Kinase-Glo ATP depletion luminescence.
Assay [13] deals with Protein kinase 7 (PK7), Plasmodium falciparum 3D7 (PF3D7_0213400) (UniProt Q7YTF7). Briefly: inhibition of Plasmodium PK7 catalytic activity – biochemical, TCAMS antimalarial set, Kinase-Glo luminescence (AID 1159587). The note with it: recombinant PfPK7, Kinase-Glo ATP depletion luminescence. Background: In Kinase-Glo more light means more ATP remaining.
Assay [14] addresses Calcium-dependent protein kinase 4 (Plasmodium falciparum (isolate 3D7)) (UniProt Q8IBS5). Put plainly: PfCDPK4 kinase inhibitors, biochemical, TCAMS library (AID 1159588; cut-off not given, nearly all actives have IC50 up to about 0.91 µM). As to conditions: recombinant PfCDPK4, Kinase-Glo ATP depletion luminescence.
Setting [15] is: measured here: relative caspase fold change +Dox/-Dox.
Setting [16] is: measured here: total cells with miR-34 induction, stronger effect = lower value.
Setting [17] is: measured here: total cells without miR-34 induction.

Where “and” joins values, the source holds several entries; their conditions need not be identical. Equal values may be shown once. Records with an inconclusive call do not appear. For some assays here: Potency and affinity values are given separately. Calls of active or inactive are those of the source. Unless noted, the rule behind the calls is not given here.

Sequence of Calcium-dependent protein kinase 4 (Plasmodium falciparum (isolate 3D7)) (Q8IBS5 whole entry, looked up): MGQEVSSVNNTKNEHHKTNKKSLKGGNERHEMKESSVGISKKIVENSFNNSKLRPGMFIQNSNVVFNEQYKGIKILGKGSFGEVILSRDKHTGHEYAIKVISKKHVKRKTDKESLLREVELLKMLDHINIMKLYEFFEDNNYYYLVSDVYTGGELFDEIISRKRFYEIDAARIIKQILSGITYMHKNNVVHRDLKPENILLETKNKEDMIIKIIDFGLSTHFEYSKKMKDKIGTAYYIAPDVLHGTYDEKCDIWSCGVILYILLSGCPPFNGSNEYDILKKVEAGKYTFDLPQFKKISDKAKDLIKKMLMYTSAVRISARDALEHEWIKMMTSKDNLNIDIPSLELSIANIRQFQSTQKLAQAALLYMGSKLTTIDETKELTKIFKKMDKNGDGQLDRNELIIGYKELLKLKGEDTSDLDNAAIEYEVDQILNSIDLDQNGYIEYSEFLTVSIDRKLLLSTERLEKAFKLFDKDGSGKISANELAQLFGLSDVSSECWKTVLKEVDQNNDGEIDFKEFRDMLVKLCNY
Sequence of L-lactate dehydrogenase (Plasmodium falciparum (isolate CDC / Honduras)) (Q27743 whole entry, looked up): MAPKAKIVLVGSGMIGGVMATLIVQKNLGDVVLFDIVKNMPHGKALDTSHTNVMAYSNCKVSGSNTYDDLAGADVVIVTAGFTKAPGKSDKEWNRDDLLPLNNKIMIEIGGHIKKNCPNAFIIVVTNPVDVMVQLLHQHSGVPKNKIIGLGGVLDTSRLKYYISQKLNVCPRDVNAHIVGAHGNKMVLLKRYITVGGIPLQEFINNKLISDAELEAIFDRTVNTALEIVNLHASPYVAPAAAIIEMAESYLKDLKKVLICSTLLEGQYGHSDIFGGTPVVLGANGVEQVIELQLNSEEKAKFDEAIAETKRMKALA
Sequence of Calcium-dependent protein kinase 1 (Plasmodium falciparum (isolate 3D7)) (P62344 whole entry, looked up): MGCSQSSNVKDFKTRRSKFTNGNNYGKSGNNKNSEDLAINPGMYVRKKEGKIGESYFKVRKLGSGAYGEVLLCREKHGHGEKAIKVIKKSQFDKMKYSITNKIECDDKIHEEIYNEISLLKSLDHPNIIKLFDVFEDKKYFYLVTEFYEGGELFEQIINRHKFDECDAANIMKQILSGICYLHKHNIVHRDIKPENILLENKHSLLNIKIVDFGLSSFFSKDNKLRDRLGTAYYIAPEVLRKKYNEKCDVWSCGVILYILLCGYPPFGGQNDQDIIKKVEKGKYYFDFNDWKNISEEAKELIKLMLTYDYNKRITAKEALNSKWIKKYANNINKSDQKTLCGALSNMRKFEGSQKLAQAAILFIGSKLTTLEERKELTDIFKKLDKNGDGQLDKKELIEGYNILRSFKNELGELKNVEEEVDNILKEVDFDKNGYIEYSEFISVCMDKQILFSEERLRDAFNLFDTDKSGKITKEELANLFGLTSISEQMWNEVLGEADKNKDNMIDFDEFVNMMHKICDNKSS
Sequence of Plasmodium falciparum protein kinase 6 (PK6, PF3D7_1337100) (Q8IDW1 1-305): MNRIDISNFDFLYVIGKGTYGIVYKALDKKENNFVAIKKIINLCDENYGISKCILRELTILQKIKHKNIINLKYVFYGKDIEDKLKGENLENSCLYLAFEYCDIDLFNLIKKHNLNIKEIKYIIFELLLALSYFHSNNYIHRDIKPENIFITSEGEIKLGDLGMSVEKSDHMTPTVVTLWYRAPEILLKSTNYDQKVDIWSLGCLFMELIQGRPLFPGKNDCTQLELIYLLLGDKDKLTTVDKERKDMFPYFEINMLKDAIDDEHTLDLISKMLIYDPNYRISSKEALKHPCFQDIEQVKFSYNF
Sequence of 6-phosphogluconate dehydrogenase, decarboxylating (Homo sapiens) (P52209 whole entry, looked up): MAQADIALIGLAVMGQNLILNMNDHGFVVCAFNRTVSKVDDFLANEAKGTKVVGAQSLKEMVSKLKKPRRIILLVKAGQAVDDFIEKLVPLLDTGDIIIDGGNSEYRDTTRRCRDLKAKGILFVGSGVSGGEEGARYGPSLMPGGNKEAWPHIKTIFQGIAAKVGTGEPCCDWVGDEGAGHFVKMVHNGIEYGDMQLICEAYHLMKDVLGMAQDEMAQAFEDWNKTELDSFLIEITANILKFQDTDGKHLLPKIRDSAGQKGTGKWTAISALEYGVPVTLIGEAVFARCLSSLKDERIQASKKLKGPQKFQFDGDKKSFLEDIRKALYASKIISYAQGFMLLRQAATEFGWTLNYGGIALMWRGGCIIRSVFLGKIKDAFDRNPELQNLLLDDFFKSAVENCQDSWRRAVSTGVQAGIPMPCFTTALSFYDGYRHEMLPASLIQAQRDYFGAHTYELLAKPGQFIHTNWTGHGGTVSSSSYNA
Sequence of Protein kinase 7 (PK7), Plasmodium falciparum 3D7 (PF3D7_0213400) (Q7YTF7 1-343): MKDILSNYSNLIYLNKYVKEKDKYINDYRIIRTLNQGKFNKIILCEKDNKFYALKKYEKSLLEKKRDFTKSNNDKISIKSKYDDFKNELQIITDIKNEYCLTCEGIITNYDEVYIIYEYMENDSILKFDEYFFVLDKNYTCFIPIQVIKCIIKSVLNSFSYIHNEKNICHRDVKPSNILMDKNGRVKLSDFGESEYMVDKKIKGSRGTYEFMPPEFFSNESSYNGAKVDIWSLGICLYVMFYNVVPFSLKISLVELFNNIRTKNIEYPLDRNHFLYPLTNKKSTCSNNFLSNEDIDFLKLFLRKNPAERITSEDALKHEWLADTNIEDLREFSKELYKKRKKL
Sequence of Mitogen-activated protein kinase 7 (Homo sapiens) (Q13164 whole entry, looked up, the tested form may be a part): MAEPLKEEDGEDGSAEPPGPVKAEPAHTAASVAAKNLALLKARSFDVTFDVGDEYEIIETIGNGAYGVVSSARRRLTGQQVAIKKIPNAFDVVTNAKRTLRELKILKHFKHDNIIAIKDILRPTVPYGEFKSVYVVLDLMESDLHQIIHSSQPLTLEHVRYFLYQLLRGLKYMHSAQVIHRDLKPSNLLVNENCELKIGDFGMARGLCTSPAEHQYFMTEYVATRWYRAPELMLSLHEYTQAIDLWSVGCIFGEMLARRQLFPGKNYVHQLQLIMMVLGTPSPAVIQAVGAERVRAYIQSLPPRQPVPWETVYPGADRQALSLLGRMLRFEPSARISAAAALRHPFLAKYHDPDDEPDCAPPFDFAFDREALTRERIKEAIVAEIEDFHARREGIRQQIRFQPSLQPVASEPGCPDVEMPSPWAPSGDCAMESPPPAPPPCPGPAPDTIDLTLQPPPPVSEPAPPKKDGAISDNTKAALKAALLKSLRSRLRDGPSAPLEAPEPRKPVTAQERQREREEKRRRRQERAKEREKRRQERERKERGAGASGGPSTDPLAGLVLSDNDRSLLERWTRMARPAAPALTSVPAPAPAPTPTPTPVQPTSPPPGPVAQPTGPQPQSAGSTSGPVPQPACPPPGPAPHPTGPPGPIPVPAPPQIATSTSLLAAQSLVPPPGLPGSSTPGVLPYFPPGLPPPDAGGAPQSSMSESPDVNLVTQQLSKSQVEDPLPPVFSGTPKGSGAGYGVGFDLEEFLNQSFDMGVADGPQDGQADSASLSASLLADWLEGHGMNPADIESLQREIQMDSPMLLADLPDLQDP
Sequence of ATP-dependent translocase ABCB1 (Homo sapiens) (P08183 whole entry, looked up): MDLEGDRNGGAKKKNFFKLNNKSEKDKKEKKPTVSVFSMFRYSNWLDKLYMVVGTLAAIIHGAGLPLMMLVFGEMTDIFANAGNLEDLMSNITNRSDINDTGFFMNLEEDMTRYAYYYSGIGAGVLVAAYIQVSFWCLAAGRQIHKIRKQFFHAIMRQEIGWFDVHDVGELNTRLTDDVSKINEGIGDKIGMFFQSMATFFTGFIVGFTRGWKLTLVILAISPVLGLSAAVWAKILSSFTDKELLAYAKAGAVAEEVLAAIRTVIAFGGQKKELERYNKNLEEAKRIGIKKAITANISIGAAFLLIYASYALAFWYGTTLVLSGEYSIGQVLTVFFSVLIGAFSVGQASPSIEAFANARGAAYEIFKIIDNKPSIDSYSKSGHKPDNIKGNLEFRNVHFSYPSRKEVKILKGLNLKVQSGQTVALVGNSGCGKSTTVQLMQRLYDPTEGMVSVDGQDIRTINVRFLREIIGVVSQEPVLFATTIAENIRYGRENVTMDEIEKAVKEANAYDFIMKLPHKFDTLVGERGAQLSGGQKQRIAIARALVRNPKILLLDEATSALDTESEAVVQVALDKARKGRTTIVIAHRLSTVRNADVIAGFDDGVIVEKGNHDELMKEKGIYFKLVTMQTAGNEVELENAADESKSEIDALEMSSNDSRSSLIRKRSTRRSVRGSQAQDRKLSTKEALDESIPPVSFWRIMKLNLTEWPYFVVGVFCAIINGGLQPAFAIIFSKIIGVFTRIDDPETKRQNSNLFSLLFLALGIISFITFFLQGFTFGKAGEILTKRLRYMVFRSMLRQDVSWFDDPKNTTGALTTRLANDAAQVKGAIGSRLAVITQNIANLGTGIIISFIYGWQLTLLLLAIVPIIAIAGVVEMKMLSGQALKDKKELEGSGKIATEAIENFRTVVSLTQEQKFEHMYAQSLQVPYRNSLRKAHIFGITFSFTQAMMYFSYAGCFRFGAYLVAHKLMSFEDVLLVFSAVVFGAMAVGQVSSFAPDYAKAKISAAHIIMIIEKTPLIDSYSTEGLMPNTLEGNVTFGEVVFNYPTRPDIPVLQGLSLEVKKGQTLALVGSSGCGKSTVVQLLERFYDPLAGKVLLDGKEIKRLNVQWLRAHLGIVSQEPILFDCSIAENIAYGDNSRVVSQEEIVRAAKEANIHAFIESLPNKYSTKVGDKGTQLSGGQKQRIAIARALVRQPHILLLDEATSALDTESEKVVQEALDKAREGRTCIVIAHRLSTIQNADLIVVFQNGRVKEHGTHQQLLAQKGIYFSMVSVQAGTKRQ

For the molecule `C[C@H]1CC[C@]2(NC1)O[C@H]1C[C@H]3[C@@H]4CC[C@H]5C[C@@H](O)CC[C@]5(C)[C@H]4CC[C@]3(C)[C@H]1[C@@H]2C`, the fluorescence slope change in [1] was 83.2% (active). Moreover, the parasite load remaining in assay [2] is 75.2% (inactive). Besides, the viability (usually a read-out of living cells in per cent, often relative to untreated cells) in assay [2] worked out at 101%. The inhibition (commonly the relative decrease from the control value, in per cent) in assay [3] was -31.5% (inactive). The fold change in [4] (stronger effect = lower value, cell number ratio, induced over uninduced) is 0.873 (inactive); in assay [4] (setting [15]), 1.03. Moreover, the cell count in assay [4] (setting [16]) worked out at 9790; in assay [4] (setting [17]), 11200. In addition, in assay [5], the luciferase signal is 104 AU (inactive).

Consider `CC(N)C(O)c1ccc(O)c(O)c1` (stereo unspecified), for which, in assay [6], the survival is 3.67 (inactive). In [3], the inhibition was -5.53% (inactive).

`COc1ccc(CC2c3cc(OC)c(OC)cc3CCN2C)cc1OC` (stereo unspecified): the fluorescence slope change in [1] is 206% (active). Also, in [6], the survival is 6.67 (inactive). Besides, in assay [2], the parasite load remaining is 122% (inactive) and 66.2% (inactive). For the same molecule, the viability in assay [2] was 98.7% and 71.4%. For the same molecule, the inhibition in [3] was -3.74% (inactive). For the same molecule, the fold change was 0.878 (inactive) in assay [4] (stronger effect = lower value) and 1.5 in assay [4] (setting [15]). Moreover, the cell count is 9520 in assay [4] (setting [16]) and 10800 in assay [4] (setting [17]).

As for `COP(=S)(OC)SCn1nnc2ccccc2c1=O`, the inhibition in assay [3] was 1.29% (inactive). Moreover, the luciferase signal in assay [5] was 64 AU (inactive).

On to `O=C(/C=C/c1cc(F)c(F)cc1F)N1CCC(CN2CCC(c3c[nH]c4ccccc34)CC2)CC1`, for which the growth inhibition in assay [7] is 3% (inactive); in [10] it was 93% (active). The figures for the inhibition in [8] and in assay [9] were 26% (inactive) and 1% (inactive), respectively. For the same molecule, the outcome in assay [11], in assay [12], in [13] and in assay [14] was inactive.

`CC(C)CNCc1cccc(-c2ccccc2CN(C(=O)Nc2ccccc2)C2CCN(Cc3ccccc3)CC2)c1`: the growth inhibition was 68% (active) in assay [7] and 100% (active) in [10]. Further, the inhibition in assay [8] is 36% (inactive); in [9], -2% (inactive). Moreover, the outcome in assay [11], in assay [12], in [13] and in assay [14] was inactive.

Regarding `CC(Cc1ccc(OCCCCOc2ccccc2)cc1)NCCCn1ccnc1` (stereo unspecified), the growth inhibition in assay [7] and in [10] was 101% (active) each time. For the same molecule, the inhibition in assay [8] was 100% (active); in assay [9] it was 0% (inactive). In addition, the outcome in assay [11], in assay [12], in assay [13] and in assay [14] was inactive.

As to `N#Cc1c(Cl)cccc1Oc1ccc(S(=O)(=O)N2CCC(CN3CCC(c4c[nH]c5ccccc45)CC3)CC2)cc1`, the growth inhibition is 67% (active) in [7] and 100% (active) in assay [10]. Moreover, the inhibition in assay [8] was 36% (inactive); in assay [9], 4% (inactive). Further, the outcome in [11], in assay [12], in assay [13] and in [14] was inactive.

Consider `O=C(C=Cc1ccc(Br)cc1)NC1CCC(CN2CCC(c3c[nH]c4ccccc34)CC2)CC1` (stereo unspecified), for which the growth inhibition in assay [7] was 98% (active); in assay [10] it was 101% (active). Moreover, the inhibition was 71% (active) in assay [8] and -3% (inactive) in assay [9]. The outcome in assay [11], in assay [12], in assay [13] and in assay [14] was inactive.

Take `CN1CC=C(C=Cc2c[nH]c3ccccc23)CC1`: the growth inhibition was 64% (active) in assay [7] and 86% (active) in assay [10]. Moreover, the inhibition in [8] is 14% (inactive); in [9], -1% (inactive). The outcome in assay [11], in [12], in [13] and in assay [14] was inactive.

For the molecule `CCN(Cc1ccccc1)CC(O)c1ccc(Cl)c(Cl)c1` (stereo unspecified), the growth inhibition in [7] was 71% (active); in assay [10], 96% (active). Further, the inhibition is 2% (inactive) in [8] and 1% (inactive) in assay [9]. Also, the outcome in assay [11], in [12], in assay [13] and in assay [14] was inactive.

As for `COC(=O)/C=C/c1ccc(CC(C)NCC(O)c2cccc(Cl)c2)cc1` (stereo unspecified), the growth inhibition in [7] is 73% (active); in assay [10] it was 99% (active). The inhibition in [8] is 2% (inactive); in assay [9] it was 5% (inactive). Moreover, the result in assay [11], in [12], in [13] and in assay [14] was inactive.

Source of the values: PubChem BioAssay.
